Results on 39 molecules are retold here after PubChem BioAssay (EPA / NIEHS).

Broadly, the AC50 is the midpoint of the concentration-response curve, whichever way the signal moves.

Molecules are shown by their SMILES. Several values for one entry are separate records, joined by “and”; a condition that tells them apart may be missing. Equal entries are not always repeated. A structure can be active in one record and inactive in another. Activity calls are given as the source filed them. Rule for the calls: active = hit-call score of the fitted dose curve at least 0.9, where 1 is the maximum; inactive = score below 0.9.

Read-out in the assay: urokinase Plasminogen Activator (uPA), PLAU (gene 5328)
The experiment in a line: BSK_BF4T_uPA: BioMAP Diversity Plus: BF4T Assay for urokinase Plasminogen Activator (uPA) Biomarker Activity (AID 2284275). The conditions noted are these: primary human bronchial epithelial cells with fibroblasts. The protocol:
BSK_BF4T is a cell-based, multiplexed-readout assay that uses bronchial epithelial cells and dermal fibroblasts, a human vascular primary cell, with measurements taken at 24 hours after chemical dosing in a microplate: 96-well plate.BSK_BF4TA is an assay component measured in the BSK_BF4T assay. It measures uPA antibody related to regulation of gene expression using ELISA technology.Data from the assay component BSK_BF4TA was analyzed at the endpoint, BSK_BF4TA, in the positive analysis fitting direction relative to DMSO as the negative control and baseline of activity. Using a type of binding reporter, gain or loss-of-signal activity can be used to understand protein changes. To generalize the intended target to other relatable targets, this assay endpoint is annotated to the 'protease' intended target family, where the subfamily is 'serine protease'.
The levels of cell surface (or secreted, indicated by the prefix "s") biomarker endpoints were measured by ELISA. Overt cytotoxicity to cells in confluent adherent cultures (all systems other than the BT system) was assessed by measuring total protein levels using sulforhodamine B (SRB) staining in parallel cultures at the time of biomarker measurements, indicated as SRB endpoints. For proliferation assays for adherent cell types, individual cell types are cultured at sub-confluence and relative cell numbers quantified by SRB staining at time points optimized for each system (48 h: 3C and CASM3C systems; 72 h: BT and HDF3CGF systems; 96 h: SAg system). SRB was performed by staining cells with 0.1% SRB after fixation with 10% TCA and reading wells at 560 nm.Viability and proliferation of PBMC (T cells) was quantified by Alamar Blue reduction for the SAg and BT systems. For PBMC viability (referred to as PBMC Cytotoxicity within the assay endpoint names), cells were plated (75,000/well in a 96-well plate) and then chemical samples added for 1 h before addition of activators, SEB and TSST-1 (20 ng/mL final concentration each). Cells were incubated for 90 h. Then, Alamar Blue (20 uL/well) (Invitrogen, Cat DAL1100) was added for 6 h, and the plates were read with a fluorescence microplate reader at 546/580 nm (excitation/emission). For PBMC proliferation, cells were plated and activated as above but incubated for only 16 h prior to addition of Alamar Blue. Plates were read after 6 h.
On to `CCCCCCCCC(F)(F)C(F)(F)C(F)(F)C(F)(F)C(F)(F)C(F)(F)F`, for which the outcome was inactive.

With `OCCCC(F)(F)C(F)(F)C(F)(F)F`, the result was inactive.

With `FC(F)(F)C(F)(F)C(F)(F)C(F)(F)C(F)(F)CCI`, the outcome was inactive. The same measure, in the same setting: under `CCO[Si](CCC(F)(F)C(F)(F)C(F)(F)C(F)(F)C(F)(F)C(F)(F)F)(OCC)OCC` stands “inactive”.

`NC(=O)C(F)(F)C(F)(F)C(F)(F)C(F)(F)F`: the result was inactive. Still for that read-out and setting: under `O=C(O)C(F)(F)C(F)(F)C(F)(F)C(F)(F)C(F)(F)C(F)(F)C(F)(F)C(F)(F)C(F)(F)C(F)(F)C(F)(F)C(F)(F)F` stands “inactive”; under `O=C(O)C(F)(F)C(F)(F)C(F)(F)F`, “inactive”. As to `FC(F)(F)C(F)(F)C(F)(F)C(F)(F)C(F)(F)C(F)(F)C(F)(F)C(F)(F)CCS`, the outcome was inactive. With `FC(F)(F)C(F)(F)C(F)(F)C(F)(F)C(F)(F)C(F)(F)C(F)(F)C(F)(F)F`, the outcome was inactive.

Regarding `C=CC(=O)OCC(F)(F)C(F)(F)C(F)(F)C(F)(F)COC(=O)C=C`, the concentration at half-maximal activity (AC50) was 30 µM (active) and the outcome was inactive. `CC(C)(C)C(=O)CC(=O)C(F)(F)C(F)(F)C(F)(F)F`: the outcome was inactive.

On to `O=C(Cl)C(F)(F)C(F)(F)C(F)(F)C(F)(F)C(F)(F)C(F)(F)C(F)(F)C(F)(F)F`, for which the AC50 was 46 µM (active) and 48 µM (active) and 44.8 µM (active). With `O=S(=O)(OCCOC(F)(F)F)C(F)(F)F`, the outcome was inactive. Consider `O=C(O)C(F)(OC(F)(F)C(F)(OC(F)(F)C(F)(F)C(F)(F)F)C(F)(F)F)C(F)(F)F` (stereo not given), for which the result was inactive. As to `FC(F)(I)C(F)(F)C(F)(F)C(F)(F)I`, the AC50 is 49.9 µM (active) and 53.8 µM (active) and 46.2 µM (active). Take `O=C(O)C(F)(F)C(F)(F)C(F)(F)C(F)(F)C(F)(F)C(F)(F)C(F)(F)C(F)(F)C(F)(F)C(F)F`: the AC50 was 41.3 µM (active) and 17.5 µM (active). For `C=C(C)C(=O)OCCC(F)(F)C(F)(F)C(F)(F)C(F)(F)C(F)(C(F)(F)F)C(F)(F)F`, the outcome was inactive. Regarding `O=C(O)C=C(C(F)(F)F)C(F)(F)F`, the outcome was inactive. `O=C(O)C(F)(F)C(F)(F)F`: the outcome was inactive. With `O=S(=O)(OCC(F)F)C(F)(F)F`, the result was inactive. The same measure, in the same setting: under `C=C(C)C(=O)OCC(F)(F)C(F)(F)C(F)(F)F` stands “inactive”. `FC(F)(F)C(F)(F)C(F)(F)C(F)(F)C(F)(F)C(F)(F)C(F)(F)Br`: the result was inactive.

In the case of `Cc1ccc(S(=O)(=O)OCC(F)(F)C(F)(F)C(F)(F)C(F)(F)C(F)(F)C(F)F)cc1`, the outcome was inactive. Turning to `OCCCC(F)(F)C(F)(F)C(F)(F)C(F)(F)C(F)(F)C(F)(F)C(F)(F)F`, the AC50 is 47.8 µM (active) and 45.7 µM (active). In the case of `O=C(O)C(F)(F)C(F)(F)OC(F)(F)F`, the outcome was inactive. On to `FC(F)(F)C(F)(F)C(F)(F)C(F)(F)C(F)(F)C(F)(F)C(F)(F)I`, for which the result was inactive.

For `FC(F)(Br)C(F)(F)C(F)(F)C(F)(F)C(F)(F)C(F)(F)Br`, the result was inactive.

Regarding `O=C(O)C(F)(F)C(F)(F)C(F)(F)C(F)(F)C(F)(F)C(F)(F)C(F)(F)C(F)(F)Cl`, the AC50 was 45.3 µM (active) and 46.1 µM (active). Consider `C=CC(=O)OCC(F)(F)C(F)(F)C(F)(F)C(F)(F)C(F)(F)C(F)(F)C(F)(F)F`, for which the result was inactive. As for `FC(F)(F)C(F)(F)C(F)(F)C(F)(F)CCI`, the outcome was inactive. On the same count and under the same terms, under `O=C(CC(=O)C(F)(F)C(F)(F)F)C(F)(F)F` stands “inactive”. For `O=C(O)C(F)(OC(F)(F)C(F)(OC(F)(F)C(F)(OC(F)(F)C(F)(F)C(F)(F)F)C(F)(F)F)C(F)(F)F)C(F)(F)F` (stereo not given), the outcome was inactive.

Turning to `C=CC(F)(F)C(F)(F)C(F)(F)C(F)(F)C(F)(F)C(F)(F)C(F)(F)C(F)(F)F`, the outcome was inactive.

As for `FC(F)(F)C(F)(F)C(F)(F)CI`, the result was inactive.

As for `N=C(N)C(F)(F)C(F)(F)C(F)(F)C(F)(F)C(F)(F)C(F)(F)C(F)(F)F`, the result was inactive. Turning to `FC1CC(F)(F)C(F)(F)C1(F)F` (stereo not given), the result was inactive. With `OCC(F)(F)C(F)(F)C(F)(F)C(F)(F)C(F)(F)C(F)(F)F`, the outcome was inactive. Turning to `C=CC(F)(F)C(F)(F)C(F)(F)C(F)(F)C(F)(F)C(F)(F)C(F)(F)C(F)(F)C=C`, the outcome was inactive. Still for that read-out and setting: under `C=C(C)C(=O)OCC(F)(F)C(F)(F)C(F)(F)C(F)(F)C(F)(F)C(F)(F)C(F)(F)F` stands “inactive”.
